{
  "source": "PubChem BioAssay (NCATS)",
  "key": {"[1]": {"assay": "Cell Viability - LYMP2-008 (AID 980); further: nearly all actives have a fitted effect of over 60% in size", "outline": "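Cells seeded at 2500/well and rested 5 hr at 37 C; compounds added over a concentration range and incubated 24 hr at 37 C; CellTiter-Glo added, 30 min at room temperature; luminescence read and AC50 fitted with Hill model.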"}, "[2]": {"assay": "Cell Viability - LYMP2-012 (AID 982);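 further: cellular ATP by luciferase luminescence where a drop means cytotoxicity; cells exposed to compound for one day before reading; nearly all actives have a fitted effect of over 55% in size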"}, "[3]": {"assay": "Cell Viability - LYMP2-016 (AID 984);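 further: cells exposed to compound for 24 hours at 37 °C; nearly all actives have a fitted effect of over 55% in size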", "outline": "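qHTS, 1536-well: 2500 LYMP2-016 cells/well, 5 hr 37 C, compound added, 24 hr 37 C, CellTiter-Glo 30 min RT, luminescence. Tetraoctylammonium bromide positive control. AC50 via Hill fit.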"}, "[4]": {"assay": "Cell Viability - LYMP2-018 (AID 985); further: nearly all actives have a fitted effect of over 50% in size", "outline": "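Seed 2500 lymphoblastoid cells per well, incubate 5 hr at 37 C, add compound and incubate 24 hr at 37 C, add CellTiter-Glo, wait 30 min at room temperature, then read luminescence.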"}, "[5]": {"assay": "Cell Viability - LYMP2-020 (AID 986); further: series mostly up to about 92 µM; nearly all actives have a fitted effect of over 55% in size", "outline": "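Seed 2500 cells per well and incubate 5 hr at 37 C. Add compounds at a concentration series and incubate 24 hr at 37 C. Add CellTiter-Glo, wait 30 min at RT, read luminescence, and fit a Hill curve for AC50.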"}, "[6]": {"assay": "Cell Viability - LYMP2-022 (AID 987); further: nearly all actives have a fitted effect of over 55% in size", "outline": "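Cells were seeded at 2500 per well, rested 5 hr at 37 C, and treated with titrated compounds for 24 hr at 37 C. Cellular ATP was then quantified by luciferase luminescence, and AC50 values were derived from Hill-modelled concentration-response curves.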"}, "[7]": {"assay": "Cell Viability - LYMP2-024 (AID 988); further: nearly all actives have a fitted effect of over 60% in size", "outline": "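qHTS cytotoxicity, human lymphoblastoid line, complete medium; 24 h cpd treatment, 37 C; CellTiter-Glo ATP luminescence readout; tetraoctylammonium bromide positive control; AC50 via Hill fit.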"}, "[8]": {"assay": "Cell Viability - LYMP2-026 (AID 989); further: nearly all actives have a fitted effect of over 50% in size", "outline": "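Cells are seeded at 2500 per well and held 5 hr at 37 C. Compounds are added in concentration series for 24 hr, then CellTiter-Glo reagent is applied and luminescence read.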"}, "[9]": {"assay": "Cell Viability - LYMP1-002 - Assay at 24 hr (AID 993)", "outline": "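Acute toxicity is measured as concentration-dependent loss of cellular ATP in a human lymphoblastoid line (Coriell LYMP1-002) after 24 h treatment in complete medium. ATP is quantified by luciferase luminescence and AC50 derived by Hill modelling.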"}, "[10]": {"assay": "Cell Viability - LYMP1-002 - Assay at 40 hr (AID 994); further: nearly all actives have a fitted effect of over 60% in size", "outline": "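Cells are plated at 2500 per well and rested 5 hr at 37 C. Compounds are added and incubated 40 hr at 37 C. CellTiter-Glo reagent is added for 30 min at room temperature before luminescence is read.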"}, "[11]": {"assay": "qHTS Assay for Identification of Small Molecule Inducers of Hypoxia Response (AID 2120; active means well fitted curve in the direction sought with a large enough effect in the signal ratio, with a control signal flat, not every such curve was filed as active; the % refers to the signal ratio)", "outline": "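Cell-based qHTS for reporter induction: hypoxia response element controlled beta-lactamase in ME-180 cells. Compounds incubated 17 h at 37 degrees C; activity from blue/green (460/530 nm) ratio, inducers ranked by AC50.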"}, "[12]": {"target": "Androgen receptor (Homo sapiens) (UniProt P10275)", "sequence (P10275 whole entry, looked up)": "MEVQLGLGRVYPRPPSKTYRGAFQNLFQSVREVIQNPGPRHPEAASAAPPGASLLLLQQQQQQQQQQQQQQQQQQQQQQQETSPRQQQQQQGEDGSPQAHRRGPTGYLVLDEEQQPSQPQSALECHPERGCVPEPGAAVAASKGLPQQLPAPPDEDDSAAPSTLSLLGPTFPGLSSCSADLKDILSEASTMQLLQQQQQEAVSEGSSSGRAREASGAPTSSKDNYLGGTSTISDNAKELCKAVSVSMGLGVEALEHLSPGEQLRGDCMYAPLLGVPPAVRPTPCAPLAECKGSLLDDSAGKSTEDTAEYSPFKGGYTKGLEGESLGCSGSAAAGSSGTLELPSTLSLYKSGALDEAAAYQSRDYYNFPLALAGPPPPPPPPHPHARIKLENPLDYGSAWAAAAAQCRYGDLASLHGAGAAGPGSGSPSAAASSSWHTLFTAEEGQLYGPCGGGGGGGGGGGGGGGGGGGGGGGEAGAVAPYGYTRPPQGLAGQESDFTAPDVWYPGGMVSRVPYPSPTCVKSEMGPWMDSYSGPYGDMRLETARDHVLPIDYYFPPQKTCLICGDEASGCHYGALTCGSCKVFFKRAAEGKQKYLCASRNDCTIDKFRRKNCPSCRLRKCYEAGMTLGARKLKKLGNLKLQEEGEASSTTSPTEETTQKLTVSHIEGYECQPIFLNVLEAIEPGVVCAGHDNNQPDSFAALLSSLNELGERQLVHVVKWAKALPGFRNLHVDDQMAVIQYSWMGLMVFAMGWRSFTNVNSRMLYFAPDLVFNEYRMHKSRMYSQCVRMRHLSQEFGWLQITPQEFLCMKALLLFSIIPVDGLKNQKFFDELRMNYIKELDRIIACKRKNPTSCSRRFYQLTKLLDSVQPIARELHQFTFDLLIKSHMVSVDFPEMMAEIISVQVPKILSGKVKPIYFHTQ", "assay": "qHTS assay for small molecule agonists of androgen receptor signaling (AID 588515; active means well fitted curve in the direction sought with a large enough effect in the signal ratio, with a control signal flat; the % refers to the signal ratio)", "conditions": "AR-UAS-bla HEK293, beta-lactamase ratio, agonist 16 h; stronger effect = higher value", "outline": "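Stimulation of an AR-responsive β-lactamase reporter in GripTite HEK293 cells was measured after 16 h compound exposure at 37 °C, via CCF4 fluorescence after 2 h RT. EC50 from Hill fits, normalized to R1881 at 30 nM.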"}, "[13]": {"target": "Glucocorticoid receptor (Homo sapiens) (UniProt P04150)", "sequence (P04150 whole entry, looked up)": "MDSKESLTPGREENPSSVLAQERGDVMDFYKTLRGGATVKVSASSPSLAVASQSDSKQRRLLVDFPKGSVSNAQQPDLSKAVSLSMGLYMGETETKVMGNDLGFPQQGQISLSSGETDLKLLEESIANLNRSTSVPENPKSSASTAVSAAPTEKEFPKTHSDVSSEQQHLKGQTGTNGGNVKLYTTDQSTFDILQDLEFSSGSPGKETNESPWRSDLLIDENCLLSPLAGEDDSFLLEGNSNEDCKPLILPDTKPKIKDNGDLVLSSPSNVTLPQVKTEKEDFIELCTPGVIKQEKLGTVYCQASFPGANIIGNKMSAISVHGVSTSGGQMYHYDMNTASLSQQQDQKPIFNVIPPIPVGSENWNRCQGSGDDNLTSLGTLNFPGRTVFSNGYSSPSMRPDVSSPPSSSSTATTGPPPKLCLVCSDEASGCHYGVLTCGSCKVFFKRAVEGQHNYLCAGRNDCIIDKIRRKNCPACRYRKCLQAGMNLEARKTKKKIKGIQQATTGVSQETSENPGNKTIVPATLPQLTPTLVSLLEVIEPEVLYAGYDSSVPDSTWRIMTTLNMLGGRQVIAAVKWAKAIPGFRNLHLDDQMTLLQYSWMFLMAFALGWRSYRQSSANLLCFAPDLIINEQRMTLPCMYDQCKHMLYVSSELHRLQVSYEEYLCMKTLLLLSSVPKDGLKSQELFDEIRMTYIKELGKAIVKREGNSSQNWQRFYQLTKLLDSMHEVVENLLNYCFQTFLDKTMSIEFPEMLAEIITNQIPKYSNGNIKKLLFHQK", "assay": "qHTS assay for small molecule agonists of glucocorticoid receptor signaling (AID 588532; active means well fitted curve in the direction sought with a large enough effect in the signal ratio, with a control signal flat; the % refers to the signal ratio)", "conditions": "HeLa MMTV-bla, beta-lactamase ratio, agonist, 18 h; stronger effect = higher value; percent of dexamethasone control, DMSO zero", "outline": "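Stimulation of a glucocorticoid response element-driven beta-lactamase gene was measured in HeLa cells. Responses were scaled between DMSO basal and 0.1 uM dexamethasone, then fitted for half-maximal stimulation.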"}, "[14]": {"target": "Peroxisome proliferator-activated receptor gamma (Homo sapiens) (UniProt P37231)", "sequence (P37231 whole entry, looked up)": "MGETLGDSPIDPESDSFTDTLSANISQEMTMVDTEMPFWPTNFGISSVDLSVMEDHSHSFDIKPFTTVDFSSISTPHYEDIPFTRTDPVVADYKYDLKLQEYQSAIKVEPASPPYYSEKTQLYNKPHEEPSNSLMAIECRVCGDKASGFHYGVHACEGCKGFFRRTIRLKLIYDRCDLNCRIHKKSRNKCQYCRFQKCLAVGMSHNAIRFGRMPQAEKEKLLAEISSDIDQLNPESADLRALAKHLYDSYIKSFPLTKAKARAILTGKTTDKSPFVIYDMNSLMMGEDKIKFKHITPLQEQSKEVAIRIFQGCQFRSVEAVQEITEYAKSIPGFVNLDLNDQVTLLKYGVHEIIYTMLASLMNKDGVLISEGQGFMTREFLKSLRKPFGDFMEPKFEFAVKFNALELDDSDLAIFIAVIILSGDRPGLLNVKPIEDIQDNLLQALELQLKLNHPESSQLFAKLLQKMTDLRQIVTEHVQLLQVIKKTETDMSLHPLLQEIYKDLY", "assay": "qHTS assay for small molecule agonists of peroxisome proliferator-activated receptor gamma signaling (AID 588536; active means well fitted curve in the direction sought with a large enough effect in the signal ratio, with a control signal flat, not every such curve was filed as active; the % refers to the signal ratio)", "outline": "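Beta-lactamase reporter read-out: CCF4 fluorescence (ex 405, em 460/530 nm) after 2 h at RT. HEK293 GeneBLAzer cells were treated for 16 h at 37 C. Hill fits gave EC50 and efficacy versus 2 uM rosiglitazone (100%) and DMSO (0%).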"}, "[15]": {"target": "Vitamin D3 receptor (Homo sapiens) (UniProt P11473)", "sequence (P11473 whole entry, looked up)": "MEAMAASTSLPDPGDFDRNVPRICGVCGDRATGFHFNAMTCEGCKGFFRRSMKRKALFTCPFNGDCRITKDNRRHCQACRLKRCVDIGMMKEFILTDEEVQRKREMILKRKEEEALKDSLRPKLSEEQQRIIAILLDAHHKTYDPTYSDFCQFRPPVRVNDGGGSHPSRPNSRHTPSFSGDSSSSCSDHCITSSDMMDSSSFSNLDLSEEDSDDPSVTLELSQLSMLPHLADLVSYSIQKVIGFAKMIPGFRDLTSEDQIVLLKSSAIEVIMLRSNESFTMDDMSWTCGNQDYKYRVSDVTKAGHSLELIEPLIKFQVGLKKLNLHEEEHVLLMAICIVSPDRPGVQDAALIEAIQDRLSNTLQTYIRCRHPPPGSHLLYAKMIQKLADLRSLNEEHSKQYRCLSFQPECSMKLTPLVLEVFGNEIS", "assay": "qHTS assay for small molecule antagonists of vitamin D receptor signaling (AID 588541; calls by dose curve;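 further: receptor activated by calcitriol during compound treatment; series mostly up to about 77 µM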)", "outline": "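VDR-UAS-bla HEK293T cells (2000/well, 2% charcoal-stripped FBS) were treated with titrated compounds plus 1-alpha,25-dihydroxyvitamin D3 (50 nM or 3 nM final) for 16 h at 37 C. CCF4 beta-lactamase fluorescence was read; Hill fits gave IC50.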"}, "[16]": {"target": "Vitamin D3 receptor (Homo sapiens) (UniProt P11473)", "assay": "qHTS assay for small molecule agonists of vitamin D receptor signaling (AID 588543; calls by dose curve)", "outline": "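β-lactamase reporter, VDR-UAS-bla HEK293T, agonist mode. Cells plated 5 h at 37 °C, compound titration 16 h at 37 °C, CCF4 dye 2 h RT, ratio 460/530 nm. Hill fit → EC50, efficacy vs 50 nM 1α,25-(OH)2D3.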"}, "[17]": {"target": "Thyroid hormone receptor beta (Homo sapiens) (UniProt P10828)", "sequence (P10828 whole entry, looked up)": "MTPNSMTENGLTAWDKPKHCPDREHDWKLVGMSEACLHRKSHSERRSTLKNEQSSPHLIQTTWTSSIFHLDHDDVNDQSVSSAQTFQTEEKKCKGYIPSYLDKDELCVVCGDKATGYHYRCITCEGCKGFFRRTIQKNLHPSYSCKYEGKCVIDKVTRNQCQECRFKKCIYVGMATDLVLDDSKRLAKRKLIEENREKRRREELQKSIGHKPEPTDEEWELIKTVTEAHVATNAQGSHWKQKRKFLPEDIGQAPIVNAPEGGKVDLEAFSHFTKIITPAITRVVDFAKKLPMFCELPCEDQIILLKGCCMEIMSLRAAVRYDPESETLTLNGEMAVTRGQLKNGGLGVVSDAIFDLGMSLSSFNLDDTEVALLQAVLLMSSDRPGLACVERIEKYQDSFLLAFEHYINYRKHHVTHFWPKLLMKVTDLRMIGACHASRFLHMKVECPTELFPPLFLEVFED", "assay": "qHTS assay for small molecule agonists of thyroid hormone receptor beta signaling (AID 588545; calls by dose curve)", "outline": "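Cells (2500/well) were seeded, incubated 4 hrs at 37 C, dosed with a compound series, incubated 18 hrs, loaded with CCF4 dye for 2 hrs at RT, then read for fluorescence. Data were scaled between DMSO (0%) and 10 nM T3 (100%).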"}, "[18]": {"assay": "qHTS assay for small molecule antagonists of retinoid X receptor alpha signaling (AID 588546; active means well fitted inhibition curve with a large enough effect in the signal ratio, with a control signal flat, not every such curve was filed as active; the % refers to the signal ratio)", "conditions": "HEK293T RXRa-UAS-bla, beta-lactamase ratio, antagonist mode; measured here: W530 green channel, cytotoxicity proxy", "outline": "(§1)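 Beta-lactamase reporter inhibition, read as CCF4 fluorescence ratio (ex 405, em 460/530 nm) after 2 h at RT. HEK293T UAS-bla cells, 2500/well, were stimulated with 9-cis-RA at 500 or 100 nM final alongside test compound for 18 h at 37 C.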"}, "[19]": {"target": "Retinoic acid receptor RXR-alpha (Homo sapiens) (UniProt P19793)", "sequence (P19793 whole entry, looked up)": "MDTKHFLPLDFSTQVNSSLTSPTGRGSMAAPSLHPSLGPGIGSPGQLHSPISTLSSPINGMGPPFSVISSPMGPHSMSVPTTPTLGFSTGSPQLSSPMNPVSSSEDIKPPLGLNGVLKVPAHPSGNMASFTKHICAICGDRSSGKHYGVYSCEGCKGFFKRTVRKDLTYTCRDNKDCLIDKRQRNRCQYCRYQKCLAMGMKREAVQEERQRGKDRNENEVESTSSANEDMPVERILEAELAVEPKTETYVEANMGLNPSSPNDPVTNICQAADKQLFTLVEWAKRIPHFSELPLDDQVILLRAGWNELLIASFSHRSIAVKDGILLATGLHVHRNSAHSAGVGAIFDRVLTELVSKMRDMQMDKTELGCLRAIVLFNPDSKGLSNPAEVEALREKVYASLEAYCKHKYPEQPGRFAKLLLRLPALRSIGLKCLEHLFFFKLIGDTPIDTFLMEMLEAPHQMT", "assay": "qHTS assay for small molecule antagonists of retinoid X receptor alpha signaling (AID 588546)", "conditions": "HEK293T RXRa-UAS-bla, beta-lactamase ratio, antagonist mode", "outline": "as §1"}, "[20]": {"target": "Thyroid hormone receptor beta (Homo sapiens) (UniProt P10828)", "assay": "qHTS assay for small molecule antagonists of thyroid hormone receptor beta signaling (AID 588547; active means well fitted inhibition curve with a large enough effect in the signal ratio, with a control signal flat, not every such curve was filed as active; the % refers to the signal ratio)", "conditions": "TR-UAS-bla HEK293, beta-lactamase ratio, antagonist mode, 18 h", "outline": "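TR-UAS-bla GripTite HEK293 cells in 2% charcoal/dextran FBS medium were preincubated 4 h at 37 C, given compound (0.59 nM to 92 uM) plus 0.4 nM T3 (final) for 18 h, then CCF4 for 2 h at RT; Hill fit gave IC50.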"}, "[21]": {"target": "Voltage-gated inwardly rectifying potassium channel KCNH2 (Homo sapiens) (UniProt Q12809)", "sequence (Q12809 whole entry, looked up)": "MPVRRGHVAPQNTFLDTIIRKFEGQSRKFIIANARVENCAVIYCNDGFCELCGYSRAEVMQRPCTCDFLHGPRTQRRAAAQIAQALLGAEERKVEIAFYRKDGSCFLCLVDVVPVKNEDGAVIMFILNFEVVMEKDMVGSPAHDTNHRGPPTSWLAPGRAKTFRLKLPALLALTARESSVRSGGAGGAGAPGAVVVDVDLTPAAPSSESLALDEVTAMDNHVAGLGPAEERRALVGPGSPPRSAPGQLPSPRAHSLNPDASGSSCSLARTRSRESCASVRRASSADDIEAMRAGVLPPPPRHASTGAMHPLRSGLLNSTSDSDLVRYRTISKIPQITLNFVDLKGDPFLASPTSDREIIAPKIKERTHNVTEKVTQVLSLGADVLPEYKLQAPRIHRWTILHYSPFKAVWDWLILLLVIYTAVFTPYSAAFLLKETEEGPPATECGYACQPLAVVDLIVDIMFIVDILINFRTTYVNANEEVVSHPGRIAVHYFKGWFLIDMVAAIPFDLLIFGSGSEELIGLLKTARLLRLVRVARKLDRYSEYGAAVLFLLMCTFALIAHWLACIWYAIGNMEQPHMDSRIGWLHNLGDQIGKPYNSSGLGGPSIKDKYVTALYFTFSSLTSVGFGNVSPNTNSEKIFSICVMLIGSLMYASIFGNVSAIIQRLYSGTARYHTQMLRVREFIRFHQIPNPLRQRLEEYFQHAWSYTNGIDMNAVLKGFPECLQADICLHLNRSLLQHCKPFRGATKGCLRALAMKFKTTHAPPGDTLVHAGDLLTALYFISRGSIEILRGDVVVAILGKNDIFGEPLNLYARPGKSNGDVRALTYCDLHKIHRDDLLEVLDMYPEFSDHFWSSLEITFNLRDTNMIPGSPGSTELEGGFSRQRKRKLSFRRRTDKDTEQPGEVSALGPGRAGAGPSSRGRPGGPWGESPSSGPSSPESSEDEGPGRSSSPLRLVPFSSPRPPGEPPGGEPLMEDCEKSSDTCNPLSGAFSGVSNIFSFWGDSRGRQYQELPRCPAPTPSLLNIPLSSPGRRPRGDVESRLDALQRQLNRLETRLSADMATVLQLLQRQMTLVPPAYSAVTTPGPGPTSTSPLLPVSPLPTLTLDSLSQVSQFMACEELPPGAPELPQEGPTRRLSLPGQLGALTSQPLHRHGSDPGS", "assay": "qHTS Assay for Small Molecule Inhibitors of the Human hERG Channel Activity (AID 588834)", "outline": "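Thallium-flux (FluxOR) read-out on FDSS: fluorescence read 10 s before and 2 min after stimulation buffer. hERG-BacMam-transduced U2OS cells, compound exposure about 10 min. AC50 by standard Hill equation.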"}, "[22]": {"assay": "qHTS assay for small molecule activators of the p53 signaling pathway (AID 651743; active means well fitted activation curve with a large enough effect in the signal ratio, not every such curve was filed as active; the % refers to the signal ratio)", "conditions": "HCT-116 p53RE-bla, beta-lactamase FRET ratio, 16 h; activation: stronger effect = higher value", "outline": "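Agonist-mode quantitative HTS in HCT-116 cells carrying a p53-response-element beta-lactamase reporter; 16 h compound treatment at 37 C, then FRET substrate loading for 2 h at room temperature and fluorescence read.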"}, "[23]": {"assay": "qHTS assay for small molecule activators of the nuclear factor-kappa B (NF-kB) signaling pathway (AID 651749; active means well fitted activation curve with a large enough effect in the signal ratio; the % refers to the signal ratio)", "conditions": "NF-kB-bla ME-180 cells, beta-lactamase FRET ratio, 16 h; activation: stronger effect = higher value", "outline": "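Human ME-180 cervical cells with an NF-kB-bla construct; compounds added via 23 nL pin transfer, DMSO as vehicle; incubation 16 hr. Reporter activity measured by FRET disruption.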"}, "[24]": {"assay": "qHTS assay for small molecule disruptors of the mitochondrial membrane potential - 1 hr assay (AID 651754; calls by dose curve)", "outline": "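Loss of mitochondrial potential shifts the cationic dye from red mitochondrial aggregates to green cytoplasmic monomers. Cells (HepG2) are treated with compound for 1 hr before a 30 min dye incubation at 37C.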"}},
  "note": "Records with an inconclusive call do not appear. A call without a number means that no potency is given here. Activity calls are given as the source filed them. Unless noted, the call rests on the fitted dose curve; in most records, active means well fitted curve in the direction sought with a large enough effect; inconclusive means small, poorly fitted or top-dose-only effect, or another doubt; inactive means no such curve, though single readings can be large; an effect the other way counts as inactive or inconclusive. Wherever activity change % (negative = inhibition) is given: series mostly up to about 77 µM.",
  "data": [
    {"smiles": "COC1=CC(=O)OC(CCc2ccccc2)C1", "note": "(centres undefined)", "values": [
      {"measurement": "Potency", "setting": "[1]", "value": "inactive"},
      {"measurement": "Potency", "setting": "[2]", "value": "inactive"},
      {"measurement": "Potency", "setting": "[3]", "value": "inactive"},
      {"measurement": "Potency", "setting": "[4]", "value": "inactive"},
      {"measurement": "Potency", "setting": "[5]", "value": "inactive"},
      {"measurement": "Potency", "setting": "[6]", "value": "inactive"},
      {"measurement": "Potency", "setting": "[7]", "value": "inactive"},
      {"measurement": "Potency", "setting": "[8]", "value": "inactive"},
      {"measurement": "Potency", "setting": "[9]", "value": "inactive"},
      {"measurement": "Potency", "setting": "[10]", "value": "inactive"},
      {"measurement": "outcome", "setting": "[11]", "value": "inactive"},
      {"measurement": "activation", "setting": "[12]", "value": "-22.1% (inactive)"},
      {"measurement": "activation", "setting": "[13]", "value": "-4.92% (inactive)"},
      {"measurement": "outcome", "setting": "[14]", "value": "inactive"},
      {"measurement": "outcome", "setting": "[15]", "value": "inactive"},
      {"measurement": "outcome", "setting": "[16]", "value": "inactive"},
      {"measurement": "outcome", "setting": "[17]", "value": "inactive"},
      {"measurement": "max response", "setting": "[18]", "value": -2.34, "unit": "%"},
      {"measurement": "max response", "setting": "[19]", "value": "14.2% (inactive)"},
      {"measurement": "activity change % (negative = inhibition)", "setting": "[20]", "value": "3.59% (inactive)"},
      {"measurement": "Potency", "setting": "[21]", "value": "inactive"},
      {"measurement": "activation", "setting": "[22]", "value": "-2.49% (inactive)"},
      {"measurement": "activation", "setting": "[23]", "value": "-1.07% (inactive)"},
      {"measurement": "Potency", "setting": "[24]", "value": "inactive"}
    ]}
  ]
}
